# Screening results as filed in PubChem BioAssay.
# S2 tox – cell viability loss in ATXN counter-screen. 400,000 compounds, 0.49% hits. S2 cells (HEK-293 line with an ATXN2-luciferase reporter) viability, CellTiter-Fluor protease fluorescence, 24 h. Potency, µM (highest dose often 56.7 µM), usual class: cytotoxic; further: nearly all actives have a fitted effect of over 40% in size
# Nrf2 inh – inhibitors of Nrf2 signaling; 360,000 compounds, 2.1% hits; A549 ARE-Fluc reporter, luciferase luminescence, 18-24 h; AID 504444; Potency, µM (highest dose often 46 µM), usual class: inhibitors; further: nearly all actives have a fitted effect of over 60% in size
#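 Two sequential reads on A549 ARE_Fluc cells exposed to compound for 18-24 h: a CellTiter-Fluor fluorescence read for viability, then a luciferase luminescence read for Nrf2/ARE activity.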
# ATXN2 expr inh – reduces ATXN2 reporter expression in HEK-293 cells. HEK-293 ATXN2-luciferase reporter, luminescence, 24 h. Potency, µM (highest dose often 57 µM), hits mostly inhibitors. 360,000 compounds, 0.72% hits; further: nearly all actives have a fitted effect of over 55% in size
#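 ATXN2-luciferase reporter cells (luciferase flanked by upstream and downstream ATXN2 gene portions) were treated 24 h at 37 °C with compounds at up to 57 uM. SteadyGlo luminescence gave expression; GF-AFC fluorescence gave viability.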
# Nrf2 ARE act – activators of Nrf2 (ARE) signaling; 410,000 compounds, 0.31% hits; Potency, µM (doses to about 46.1 µM), usual class: activators; AREc32 ARE-luciferase reporter (MCF7-derived line), luminescence, 24 h; further: nearly all actives have a fitted effect of over 65% in size
#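 Reporter line AREc32 (ARE-Fluc), seeded overnight in OPTI-MEM with 5% FBS; compound pin-transferred, 24 hr at 37 deg C, 5% CO2; luminescent read-out.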
# A549 tox – counter-screen for Nrf2 inhibitors: cytotoxicity in A549 cells. A549 ARE-Fluc cells, CellTiter-Fluor viability, 18-24 h. Potency, µM (highest dose often 46 µM), actives largely listed as inhibitors. 390,000 compounds, 0.16% hits. AID 504648
#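 A549 ARE_Fluc cells in 5% FBS OPTI-MEM were exposed to compounds in concentration-response for 18-24 h at 37 deg C. Viability was read by CellTiter-Fluor fluorescence (Ex 405/Em 525) after 30 min, before the luciferase read.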
# A number is an active result; – = inactive; ? = inconclusive; · = no result given; ! = not active in a repeat; [ ] = dose if it differs, or a comment. This is a sample that favours compounds with a hit; in the whole collection about 2.9% have one here. The call rests on the fitted dose curve; in most records, active means well fitted curve in the direction sought with a large enough effect; inconclusive means small, poorly fitted or top-dose-only effect, or another doubt; inactive means no such curve, though single readings can be large; an effect the other way counts as inactive or inconclusive.
SMILES,S2 tox,Nrf2 inh,ATXN2 expr inh,Nrf2 ARE act,A549 tox
Cc1cc(N2CCN(Cc3nc(-c4ccc(Cl)cc4)oc3C)CC2)cc(C)n1,–,–,?,–,–
Cc1nn(C)c(C(=O)Nc2ccc(S(=O)(=O)NC34CC5CC(CC(C5)C3)C4)cc2)c1Br,?,14.6µM,?,–,?
CCOc1ccc(N)c(SSc2cc(OCC)ccc2N)c1,1µM,–,·,–,–
COc1cc2c(=O)c(C(=O)c3ccc(C)c(C)c3)cn(Cc3ccccc3)c2cc1OC,?,–,–,–,–
Cc1cc(N2CCN(c3ccccc3)CC2)n2ncnc2n1,?,21µM,–,–,–
Cc1nn(-c2ccccc2)c(C)c1/C=N/NC(=O)CSc1nc2ccccc2c(=O)n1-c1ccc(Br)cc1,·,25.9µM,?,–,18.4µM
CN(CC(=O)Nc1ccc(F)cc1)C(=O)c1ccccc1OCc1ccc(F)cc1,–,–,–,–,–
O=C(Nc1ccccc1)C1CCN(S(=O)(=O)c2ccc3[nH]c4c(c3c2)CCCCC4)CC1,·,16µM,·,–,–
CCN(c1ccc(C)cc1)S(=O)(=O)c1nnc(NC(=O)c2cccs2)s1,·,?,·,–,–
COc1ccc(CNc2ncnc3cc(Cl)ccc23)cc1OC,–,16µM,–,–,–
O=S(=O)(c1ccccc1)N1CCN(C(=S)NC2CCCC2)CC1,–,–,–,–,?
Cc1cc(Nc2cccc([N+](=O)[O-])c2)c2ccccc2n1,–,–,–,?,–
COc1cccc(/C=C2/SC(=S)N(CCCC(=O)Nc3ccc(O)cc3)C2=O)c1,?,?,15.8µM,–,?
CCC(C)Nc1ccc(NC(C)CC)cc1 (stereo not drawn),·,0.073µM,?,–,0.15µM
Cn1nnnc1Sc1ncnc2scc(-c3cccc(Br)c3)c12,14µM,23µM,8.9µM,–,–
O=C(Cc1cccc2ccccc12)Nc1ccc(-c2cc3ccccc3oc2=O)cc1,–,5.8µM,?,–,–
CC1CCCCN1S(=O)(=O)c1ccc(C(=O)Nc2nnc(C3CC3)o2)cc1 (stereo not drawn),–,13µM,–,–,–
CCCCCCCCCCOCC(O)CN (stereo not drawn),39.8µM,·,39.8µM,·,·
CC(C)COn1c(=S)[nH]c2ccccc2c1=O,–,–,–,–,–
Cc1ccccc1S(=O)(=O)Cc1ccc(C(=O)N2CCN(c3cccc(Cl)c3)CC2)o1,?,18µM,?,–,–
COc1ccc(N2CC(C(=O)Nc3cccc(S(=O)(=O)N4CCCC4)c3)CC2=O)c(OC)c1 (stereo not drawn),–,–,–,–,–
Cc1ccc(CNC(=O)CN(c2ccc(C(C)C)cc2)S(=O)(=O)c2c(C)n[nH]c2C)cc1,·,23µM,?,–,?
Cc1cc(NC(=O)CS(=O)(=O)c2cn(Cc3cccc(Br)c3)c3ccccc23)no1,?,·,?,–,·
CCCCCN(C(=O)CCC(=O)OCC(=O)N(C)c1ccccc1)c1c(N)n(CCCC)c(=O)[nH]c1=O,–,–,–,–,–
COc1cccc(C2CCCCN2Cc2nc(-c3ccc(C)o3)oc2C)c1 (stereo not drawn),?,–,–,–,–
SMILES,S2 tox,Nrf2 inh,ATXN2 expr inh,Nrf2 ARE act,A549 tox
COC(=O)c1ccsc1NC(=O)CSc1nnnn1-c1ccccc1SC,–,20.6µM,–,–,–
CC(C)c1ccccc1NC(=O)COC(=O)CCN1C(=O)/C(=C\C=C\c2ccccc2)SC1=S,?,10µM,?,–,?
COc1cccc(NC(=O)Nc2cc(Cl)ccc2C)c1,–,18µM,·,–,–
CN(C)CCN(C)Cc1ccccc1Sc1cccc2ccccc12,20µM,–,25µM,–,–
Cn1c(SCc2ccccc2)nc2ccsc2c1=O,–,16µM,–,13µM,–
COCCn1c(SCC(=O)c2c[nH]c3ccccc23)nnc1-c1ccncc1,–,–,–,–,–
CCn1c(CN2CCN(c3cccc(C)c3C)CC2)n[nH]c1=S,–,?,–,–,–
O=C1NC2c3ccccc3CC2O1 (stereo not drawn),–,–,–,–,–
COc1ccc(-c2cc(C(=O)N3CCCCCC3)no2)cc1,–,–,–,–,–
COC(=O)c1ccc(NC(=S)NCCCN2CCCC2=O)cc1,–,–,·,–,–
CCc1ccc(-c2csc(NC(=O)C3CCCO3)c2C(=O)OC(C)C)cc1 (stereo not drawn),–,?,–,–,–
CSC1=NC(C)(C)C=C(/C=C/c2ccc(Cl)cc2Cl)N1,?,–,–,25µM,–
Cc1cc(=O)oc2cc(OCC(=O)NC(Cc3c[nH]c4ccc(O)cc34)C(=O)O)c(Cl)cc12 (stereo not drawn),–,–,–,–,–
COc1cc2ncnc(NCc3cccs3)c2cc1OC,–,–,–,–,–
Cc1ccc(N=Nc2ccc(O)c3ncccc23)cc1,?,?,13µM,–,–
NC(=O)c1ccc(NC(=O)COC(=O)c2cc(S(=O)(=O)N3CCOCC3)ccc2N2CCCCC2)cc1,–,–,–,–,–
COc1ccc(S(=O)(=O)N/N=C\c2ccc3c(c2)OCO3)c(OC)c1,?,10.3µM,–,–,–
Cc1cc(C)cc(NC(=O)Nc2ccc3c(c2)N(C)C(=O)CS3)c1,–,?,–,–,–
Cc1cccc(NC(=O)C2CCN(S(=O)(=O)c3ccc4[nH]c5c(c4c3)CCCCC5)CC2)c1,·,–,·,–,–
O=C(CSc1nnc(-c2c[nH]c3ccccc23)o1)N(Cc1ccccc1)c1ccc(F)cc1,?,18µM,?,–,?
CC(C)(C)C(=O)OC/C(N)=N/OC(=O)c1ccc(Cl)c(Cl)c1,–,–,·,–,–
COC(=O)c1c(C(=O)OC)c(-c2ccc(Cl)c(Cl)c2)n2c1CCC2,–,18µM,–,–,–[1.84 µM]
Cc1ccc(CSc2nc3c(c(=O)[nH]2)C(c2cccc(F)c2F)CC(=O)N3)cc1 (stereo not drawn),–,–,–,–,–
C/C(=N\OCC(=O)Nc1ccc2c(c1)OCCO2)c1ccc2c(c1)OCCO2,–,18µM,–,–,–
CC(=O)c1nc(N2CCN(S(=O)(=O)c3ccc(C)cc3)CC2)c2ccccc2n1,·,–,·,·,–
Nc1c2ccccc2nc2ccccc12,·,20.6µM,5.01µM,–,?
CCN(Cc1ccccc1)C(=O)c1cccc(S(=O)(=O)N2CCN(c3ccc(F)cc3)CC2)c1,–,14.6µM,–,–,–
O=C(CSc1ccc(-c2ccco2)nn1)N1CCCCC1,–,?,–,?,–
CC[n+]1cccc(-c2nc3ccccc3s2)c1,–,?,–,–,–
